Where “and” joins values, the source holds several entries; their conditions need not be identical. Identical values can stand only once. Records with an inconclusive call do not appear. The source holds several records for some structures; these can differ, active in one and inactive in another. Calls of active or inactive are those of the source. How the source made its calls, unless noted: active means hit-call score of the fitted dose curve at least 0.9, where 1 is the maximum; inconclusive means response in the unintended direction; inactive means score below 0.9.

The text below walks through data of PubChem BioAssay (EPA / NIEHS).

In assay [1] the target is human Peroxisome Proliferator-activated Receptor alpha (PPARa), PPARA (gene 5465) (UniProt Q07869). The assay is described as follows: ATG_PPARa_TRANS: Attagene TRANS-FACTORIAL HepG2 Assay for human Peroxisome Proliferator-activated Receptor alpha (PPARa) (AID 2283001).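 On AC50: potency for gain of reporter signal over DMSO so agonist or activator.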 An outline of the steps:
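Cells (HepG2) are transfected with multiple reporter transcription units, exposed to chemical for 24 h, then total RNA is reverse-transcribed and amplified. Labelled products are quantified by capillary electrophoresis; induction is referenced to DMSO.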

Read-out in assay [2]: Intercellular Adhesion Molecule 1 (ICAM1), ICAM1 (gene 3383)
Nature of the assay: BSK_3C_ICAM1: BioMAP Diversity Plus: 3C Assay for Intercellular Adhesion Molecule 1 (ICAM1) Biomarker Activity (AID 2283003; active means hit-call score of the fitted dose curve at least 0.9, where 1 is the maximum; inactive means score below 0.9). The note with it: primary human endothelial cells (HUVEC); actives raise or lower the signal. An outline of the steps: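 ELISA readout of ICAM1 in human umbilical vein endothelial cells in the 3C system, taken 24 h post-dose. Gain or loss of signal versus DMSO was fitted in both directions, with SRB total-protein staining run in parallel.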

The nature of assay [3]: BSK_3C_Proliferation: Cell Proliferation Assessment in the BioMAP Diversity Plus: 3C Assay (AID 2283006; active means hit-call score of the fitted dose curve at least 0.9, where 1 is the maximum; inactive means score below 0.9;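 on AC50: potency may reflect either rise or fall in cell number versus DMSO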). The note with it: primary human endothelial cells (HUVEC). A digest of the protocol: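 Proliferation as total protein: sulforhodamine B (0.1%) stain of TCA-fixed subconfluent human umbilical vein endothelial cells, absorbance 560 nm, 48 h after dosing. Activity fitted in both directions against DMSO baseline.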

Assay [4] deals with Peroxisome proliferator-activated receptor gamma (Homo sapiens) (UniProt P37231). The assay is described as follows: ATG_PPARg_TRANS: Attagene TRANS-FACTORIAL HepG2 Assay for human Peroxisome Proliferator-activated Receptor-gamma (PPARg) (AID 2283007). A digest of the protocol: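 After 24 h of chemical exposure, transfected HepG2 cells carrying PPARγ-Gal4 chimera reporter constructs are lysed for RNA. Reporter transcripts are measured by RT-PCR and capillary electrophoresis with fluorescent labelling, and gain of signal is fitted versus DMSO.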

Assay [5] deals with Nuclear receptor subfamily 1 group I member 2 (Homo sapiens) (UniProt O75469). The assay is described as follows: ATG_PXR_TRANS: Attagene TRANS-FACTORIAL HepG2 Assay for human Pregnane X Receptor (PXR) (AID 2283008). An outline of the steps:
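HepG2 transfected (FuGene 6) with GAL4-UAS reporter units + PXR-Gal4 chimera; dosed 24 h. Total RNA → oligo(dT) RT → PCR → 6-FAM primer extension → HpaI cut → CE. Gain-of-signal vs DMSO.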

Assay [6] has as its target human RAR-related Orphan Receptor beta (RORb), RORB (gene 6096) (UniProt Q92753). Nature of the assay: ATG_RORb_TRANS: Attagene TRANS-FACTORIAL HepG2 Assay for human RAR-related Orphan Receptor beta (RORb) (AID 2283010).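 On AC50: potency for increased reporter mRNA meaning activation of RORb-Gal4 chimera.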 A digest of the protocol:
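Read-out is reporter mRNA induction, quantified by RT-PCR with fluorescent capillary electrophoresis, 24 h post-dose in transiently transfected HepG2 expressing exogenous NR-Gal4 chimera. Activity fitted upward versus DMSO.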

Assay [7] deals with Retinoic acid receptor RXR-alpha (Homo sapiens) (UniProt P19793). The assay is described as follows: ATG_RXRa_TRANS: Attagene TRANS-FACTORIAL HepG2 Assay for human Retinoid X Receptor alpha (RXRa) (AID 2283012). A digest of the protocol: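 TRANS format reporting activity of exogenous RXRa-Gal4 chimera in transiently transfected HepG2, 24 h exposure. Reporter transcripts quantified by RT-PCR with capillary electrophoresis, with gain of signal scored relative to DMSO.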
Chain of Retinoic acid receptor RXR-alpha (Homo sapiens) (P19793 whole entry, looked up, the tested form may be a part): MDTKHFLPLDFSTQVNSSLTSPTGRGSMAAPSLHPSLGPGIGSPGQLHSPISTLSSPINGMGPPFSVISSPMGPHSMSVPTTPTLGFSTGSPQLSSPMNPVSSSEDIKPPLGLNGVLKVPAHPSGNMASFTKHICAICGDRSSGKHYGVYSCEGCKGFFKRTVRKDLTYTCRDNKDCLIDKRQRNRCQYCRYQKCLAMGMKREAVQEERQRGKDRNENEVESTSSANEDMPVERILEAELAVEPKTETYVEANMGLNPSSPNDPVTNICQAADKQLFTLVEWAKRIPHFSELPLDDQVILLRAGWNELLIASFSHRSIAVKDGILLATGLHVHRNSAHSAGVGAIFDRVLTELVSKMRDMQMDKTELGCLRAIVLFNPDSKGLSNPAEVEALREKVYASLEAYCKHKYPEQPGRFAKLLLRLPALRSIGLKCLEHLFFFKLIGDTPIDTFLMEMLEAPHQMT

Assay [8] addresses human Retinoid X Receptor beta (RXRb), RXRB (gene 6257) (UniProt P28702). Nature of the assay: ATG_RXRb_TRANS: Attagene TRANS-FACTORIAL HepG2 Assay for human Retinoid X Receptor beta (RXRb) (AID 2283013). A digest of the protocol: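 Readout is reporter transcript induction after 24 h dosing. It is measured by RT-PCR of total RNA followed by fluorescent capillary electrophoresis. HepG2 liver cells carry transfected multiple reporter units driven by an exogenous RXRb-Gal4 fusion; activity is relative to DMSO.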

Read-out in assay [9]: E-selectin (Homo sapiens) (UniProt P16581)
The assay is described as follows: BSK_3C_Eselectin: BioMAP Diversity Plus: 3C Assay for Eselectin Biomarker Activity (AID 2283015; active means hit-call score of the fitted dose curve at least 0.9, where 1 is the maximum; inactive means score below 0.9;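 on outcome: cell surface E-selectin protein quantified by ELISA 24 h after dosing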). The note with it: primary human endothelial cells (HUVEC); actives raise or lower the signal. An outline of the steps: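 Primary human umbilical vein endothelial cells (3C system), read 24 h after compound addition; E-selectin measured by ELISA. Bidirectional curve fitting against DMSO baseline; cytotoxicity by parallel SRB total-protein staining.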

Read-out in assay [10]: Interleukin-1 alpha (IL1a), IL1A (gene 3552)
The assay is described as follows: BSK_BE3C_IL1a: BioMAP Diversity Plus: BE3C Assay for Interleukin-1 alpha (IL1a) Biomarker Activity (AID 2283016; active means hit-call score of the fitted dose curve at least 0.9, where 1 is the maximum; inactive means score below 0.9). As to conditions: primary human bronchial epithelial cells; actives raise or lower the signal. An outline of the steps: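 IL-1a measured by ELISA after 24 h treatment of human primary bronchial epithelial cells, with gain or loss of signal fitted versus DMSO. Parallel cultures stained with SRB gauge overt cytotoxicity.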

Read-out in assay [11]: Monocyte Chemoattractant Protein-1 (MCP1), CCL2 (gene 6347)
The assay is described as follows: BSK_3C_MCP1: BioMAP Diversity Plus: 3C Assay for Monocyte Chemoattractant Protein-1 (MCP1) Biomarker Activity (AID 2283017; active means hit-call score of the fitted dose curve at least 0.9, where 1 is the maximum; inactive means score below 0.9). As to conditions: primary human endothelial cells (HUVEC); actives raise or lower the signal. An outline of the steps:
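Human umbilical vein endothelial cells (3C system) exposed to chemicals for 24 h; MCP-1 quantified by ELISA against the DMSO baseline with bidirectional fitting, and parallel SRB staining used to assess cytotoxicity.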

Read-out in assay [12]: Monocyte Chemoattractant Protein-1 (MCP1), CCL2 (gene 6347)
Nature of the assay: BSK_4H_MCP1: BioMAP Diversity Plus: 4H Assay for Monocyte Chemoattractant Protein-1 (MCP1) Biomarker Activity (AID 2283018; active means hit-call score of the fitted dose curve at least 0.9, where 1 is the maximum; inactive means score below 0.9). As to conditions: primary human endothelial cells (HUVEC); actives raise or lower the signal. A digest of the protocol: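 ELISA of MCP-1 (CCL2) 24 h after chemical dosing of HUVEC in the BioMAP 4H system. Gain or loss versus DMSO fitted; parallel SRB staining (560 nm) tracked overt cytotoxicity.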

Read-out in assay [13]: Human Leukocyte Antigen - DR isotype (HLADR), HLA-DRA (gene 3122)
The assay is described as follows: BSK_3C_HLADR: BioMAP Diversity Plus: 3C Assay for Human Leukocyte Antigen - DR isotype (HLADR) Biomarker Activity (AID 2283019; active means hit-call score of the fitted dose curve at least 0.9, where 1 is the maximum; inactive means score below 0.9). The note with it: primary human endothelial cells (HUVEC); actives raise or lower the signal. A digest of the protocol: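 HUVEC monoculture, HLA-DR measured by ELISA 24 h after chemical dosing. Fitted bidirectionally against DMSO baseline; parallel SRB staining assessed cytotoxicity, with 3C proliferation read by SRB at 48 h.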

Read-out in assay [14]: Interleukin-8 (IL8), CXCL8 (gene 3576)
Nature of the assay: BSK_3C_IL8: BioMAP Diversity Plus: 3C Assay for Interleukin-8 (IL8) Biomarker Activity (AID 2283020; active means hit-call score of the fitted dose curve at least 0.9, where 1 is the maximum; inactive means score below 0.9). The note with it: primary human endothelial cells (HUVEC); actives raise or lower the signal. A digest of the protocol: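 IL-8 was measured by ELISA in HUVEC cultures 24 h after chemical dosing, with gain or loss of signal fitted relative to DMSO. Parallel SRB total-protein staining tracked overt cytotoxicity.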

Read-out in assay [15]: Monokine induced gamma interferon (MIG), CXCL9 (gene 4283)
Nature of the assay: BSK_3C_MIG: BioMAP Diversity Plus: 3C Assay for Monokine induced gamma interferon (MIG) Biomarker Activity (AID 2283021; active means hit-call score of the fitted dose curve at least 0.9, where 1 is the maximum; inactive means score below 0.9). The note with it: primary human endothelial cells (HUVEC); actives raise or lower the signal. A digest of the protocol:
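ELISA measurement of MIG in human umbilical vein endothelial cells 24 h after treatment. Cytotoxicity tracked by SRB staining in parallel cultures; gain or loss of signal fitted relative to DMSO.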

Assay [16] has as its target human Peroxisome Proliferator-activated Receptor delta (PPARd), PPARD (gene 5467) (UniProt Q03181). The assay is described as follows: ATG_PPARd_TRANS: Attagene TRANS-FACTORIAL HepG2 Assay for human Peroxisome Proliferator-activated Receptor delta (PPARd) (AID 2283002). A digest of the protocol: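 Measured quantity: GAL4-UAS reporter transcript induction in HepG2 after 24 h chemical dosing, with NR-Gal4 chimeras supplied by transient transfection. Detection by RT-PCR and capillary electrophoresis; upward fit against DMSO.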

Assay [17] has as its target human Retinoic Acid Receptor beta (RARb), RARB (gene 5915) (UniProt P10826). The assay is described as follows: ATG_RARb_TRANS: Attagene TRANS-FACTORIAL HepG2 Assay for human Retinoic Acid Receptor beta (AID 2283004). A digest of the protocol:
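HepG2 cells were transiently transfected with GAL4-UAS reporter units that report activity of exogenous chimeric NR-Gal4 proteins, then exposed to compound for 24 h. Reporter mRNA was quantified by RT-PCR with capillary electrophoresis fluorescence, as gain of signal over DMSO.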

Assay [18] deals with Retinoic acid receptor alpha (Homo sapiens) (UniProt P10276). The assay is described as follows: ATG_RARa_TRANS: Attagene TRANS-FACTORIAL HepG2 Assay for human Retinoic Acid Receptor alpha (RARa) (AID 2283005). An outline of the steps:
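HepG2 cells transiently transfected with multiple reporter units expressing chimeric RARα-GAL4 fusion, with GAL4-UAS-driven reporters. After 24 h compound exposure, reporter mRNA induction quantified by RT-PCR and capillary electrophoresis with fluorescent labeling; gain-of-signal fitted relative to DMSO control.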

In assay [19] the target is human RAR-related Orphan Receptor gamma (RORg), RORC (gene 6097) (UniProt P51449). The assay is described as follows: ATG_RORg_TRANS: Attagene TRANS-FACTORIAL HepG2 Assay for human RAR-related Orphan Receptor gamma (RORg) (AID 2283011).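 On AC50: potency for induction of reporter transcripts above DMSO so activators.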 An outline of the steps: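 HepG2 cells transiently transfected with GAL4-UAS reporter units and chimeric RORg-Gal4 construct; after 24 h chemical exposure, reporter mRNA measured by RT-PCR with fluorescent capillary electrophoresis, gain of signal fitted against DMSO.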

In assay [20] the target is human Thyroid Receptor alpha (THRa1), THRA (gene 7067) (UniProt P10827). The assay is described as follows: ATG_THRa1_TRANS: Attagene TRANS-FACTORIAL HepG2 Assay for human Thyroid Receptor alpha (THRa1) (AID 2283014). An outline of the steps:
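HepG2 cells transiently transfected with chimeric NR-Gal4 and GAL4-UAS reporter units, dosed 24 h. Reporter mRNA quantified by RT-PCR, fluorescent labeling, HpaI digestion and capillary electrophoresis; gain-of-signal fit versus DMSO.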

Chain of Nuclear receptor subfamily 1 group I member 2 (Homo sapiens) (O75469 whole entry, looked up, the tested form may be a part): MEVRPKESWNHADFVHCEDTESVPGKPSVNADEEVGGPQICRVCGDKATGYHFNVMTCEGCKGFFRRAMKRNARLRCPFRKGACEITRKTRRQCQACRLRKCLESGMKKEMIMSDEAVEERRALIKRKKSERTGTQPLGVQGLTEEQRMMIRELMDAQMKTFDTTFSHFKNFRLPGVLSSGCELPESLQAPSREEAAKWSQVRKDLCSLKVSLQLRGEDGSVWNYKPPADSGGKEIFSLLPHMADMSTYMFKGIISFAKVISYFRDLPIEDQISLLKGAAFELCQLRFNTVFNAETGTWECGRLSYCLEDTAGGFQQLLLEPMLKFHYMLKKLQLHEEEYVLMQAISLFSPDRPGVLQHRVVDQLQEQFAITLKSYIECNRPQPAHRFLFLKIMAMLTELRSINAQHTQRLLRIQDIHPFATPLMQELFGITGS
Chain of human Thyroid Receptor alpha (THRa1), THRA (gene 7067) (P10827 whole entry, looked up, the tested form may be a part): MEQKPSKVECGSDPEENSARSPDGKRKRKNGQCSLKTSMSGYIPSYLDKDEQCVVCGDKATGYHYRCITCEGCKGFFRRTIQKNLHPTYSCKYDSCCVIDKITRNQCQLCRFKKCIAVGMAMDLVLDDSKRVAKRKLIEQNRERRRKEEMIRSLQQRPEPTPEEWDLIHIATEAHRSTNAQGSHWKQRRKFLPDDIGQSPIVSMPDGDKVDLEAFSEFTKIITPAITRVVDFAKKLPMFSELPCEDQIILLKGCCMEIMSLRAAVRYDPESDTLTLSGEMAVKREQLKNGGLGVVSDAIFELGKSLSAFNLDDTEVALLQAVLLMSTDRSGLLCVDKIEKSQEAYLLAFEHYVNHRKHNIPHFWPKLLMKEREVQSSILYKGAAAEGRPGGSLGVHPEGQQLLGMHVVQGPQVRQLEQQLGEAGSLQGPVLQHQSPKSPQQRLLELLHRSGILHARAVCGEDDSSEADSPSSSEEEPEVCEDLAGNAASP
Chain of human Retinoic Acid Receptor beta (RARb), RARB (gene 5915) (P10826 whole entry, looked up, the tested form may be a part): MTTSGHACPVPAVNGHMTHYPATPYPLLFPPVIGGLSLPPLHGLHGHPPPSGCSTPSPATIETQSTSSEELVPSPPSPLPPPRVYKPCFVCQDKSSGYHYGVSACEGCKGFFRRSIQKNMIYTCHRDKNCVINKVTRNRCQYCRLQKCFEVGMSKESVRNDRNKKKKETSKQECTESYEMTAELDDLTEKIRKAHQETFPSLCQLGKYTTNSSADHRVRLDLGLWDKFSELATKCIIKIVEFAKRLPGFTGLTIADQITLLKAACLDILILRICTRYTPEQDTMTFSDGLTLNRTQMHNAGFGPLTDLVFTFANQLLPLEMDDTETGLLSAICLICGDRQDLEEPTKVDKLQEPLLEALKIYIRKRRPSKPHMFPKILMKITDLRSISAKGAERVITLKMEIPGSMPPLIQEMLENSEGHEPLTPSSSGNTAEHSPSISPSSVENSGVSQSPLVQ
Chain of human RAR-related Orphan Receptor beta (RORb), RORB (gene 6096) (Q92753 whole entry, looked up, the tested form may be a part): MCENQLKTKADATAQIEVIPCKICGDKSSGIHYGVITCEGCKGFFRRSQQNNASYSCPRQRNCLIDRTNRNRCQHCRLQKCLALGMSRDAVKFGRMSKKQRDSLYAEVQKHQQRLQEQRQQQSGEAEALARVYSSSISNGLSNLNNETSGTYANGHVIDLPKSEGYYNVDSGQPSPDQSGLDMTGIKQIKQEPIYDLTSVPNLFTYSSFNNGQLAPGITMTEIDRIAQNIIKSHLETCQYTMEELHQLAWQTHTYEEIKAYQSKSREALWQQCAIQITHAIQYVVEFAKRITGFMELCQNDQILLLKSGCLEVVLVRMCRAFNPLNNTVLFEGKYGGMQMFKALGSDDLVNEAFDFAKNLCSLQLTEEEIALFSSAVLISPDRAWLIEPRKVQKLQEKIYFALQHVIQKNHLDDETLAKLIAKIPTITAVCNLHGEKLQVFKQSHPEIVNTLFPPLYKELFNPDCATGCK
Chain of human Peroxisome Proliferator-activated Receptor delta (PPARd), PPARD (gene 5467) (Q03181 whole entry, looked up, the tested form may be a part): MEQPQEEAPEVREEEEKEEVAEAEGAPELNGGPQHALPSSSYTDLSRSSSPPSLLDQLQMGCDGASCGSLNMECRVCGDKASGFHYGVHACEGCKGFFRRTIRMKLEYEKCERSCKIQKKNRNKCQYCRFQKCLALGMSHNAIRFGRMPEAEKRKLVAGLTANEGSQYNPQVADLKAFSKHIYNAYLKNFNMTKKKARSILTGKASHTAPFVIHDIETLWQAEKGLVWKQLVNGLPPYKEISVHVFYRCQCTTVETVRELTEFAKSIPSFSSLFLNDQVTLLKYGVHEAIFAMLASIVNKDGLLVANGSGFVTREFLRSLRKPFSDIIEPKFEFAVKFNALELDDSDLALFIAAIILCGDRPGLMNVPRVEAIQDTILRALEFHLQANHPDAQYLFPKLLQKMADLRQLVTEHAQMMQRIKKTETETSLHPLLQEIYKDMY
Chain of human Retinoid X Receptor beta (RXRb), RXRB (gene 6257) (P28702 whole entry, looked up, the tested form may be a part): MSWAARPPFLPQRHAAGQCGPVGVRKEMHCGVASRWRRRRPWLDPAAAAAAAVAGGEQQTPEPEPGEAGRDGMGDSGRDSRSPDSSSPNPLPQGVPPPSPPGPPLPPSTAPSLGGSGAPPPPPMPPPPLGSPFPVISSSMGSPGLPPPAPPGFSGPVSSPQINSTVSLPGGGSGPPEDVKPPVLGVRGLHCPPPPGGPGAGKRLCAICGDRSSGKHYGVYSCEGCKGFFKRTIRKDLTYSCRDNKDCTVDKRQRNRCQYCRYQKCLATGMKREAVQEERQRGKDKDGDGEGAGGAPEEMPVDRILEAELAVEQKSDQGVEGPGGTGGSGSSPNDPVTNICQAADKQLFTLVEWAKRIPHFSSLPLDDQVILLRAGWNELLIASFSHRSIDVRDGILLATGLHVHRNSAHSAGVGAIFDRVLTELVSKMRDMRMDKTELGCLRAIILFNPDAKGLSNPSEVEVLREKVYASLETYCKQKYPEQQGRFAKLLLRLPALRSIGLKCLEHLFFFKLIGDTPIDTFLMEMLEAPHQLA
Chain of E-selectin (Homo sapiens) (P16581 whole entry, looked up): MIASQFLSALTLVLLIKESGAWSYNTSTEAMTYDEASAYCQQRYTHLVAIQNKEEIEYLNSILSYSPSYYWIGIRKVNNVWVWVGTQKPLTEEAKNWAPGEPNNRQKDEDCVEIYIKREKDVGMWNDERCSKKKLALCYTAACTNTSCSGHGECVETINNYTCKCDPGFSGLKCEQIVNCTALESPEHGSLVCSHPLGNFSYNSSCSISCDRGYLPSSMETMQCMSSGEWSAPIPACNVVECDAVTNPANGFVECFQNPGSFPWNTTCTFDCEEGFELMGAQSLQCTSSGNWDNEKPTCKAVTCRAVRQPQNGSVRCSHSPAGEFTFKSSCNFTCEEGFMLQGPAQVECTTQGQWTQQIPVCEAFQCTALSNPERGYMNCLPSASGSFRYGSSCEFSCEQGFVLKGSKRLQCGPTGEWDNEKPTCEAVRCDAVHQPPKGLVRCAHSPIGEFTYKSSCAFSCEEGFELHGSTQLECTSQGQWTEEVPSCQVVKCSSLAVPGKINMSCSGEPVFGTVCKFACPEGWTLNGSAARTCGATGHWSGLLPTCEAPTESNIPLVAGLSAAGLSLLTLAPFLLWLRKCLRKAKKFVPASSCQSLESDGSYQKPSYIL
Chain of Retinoic acid receptor alpha (Homo sapiens) (P10276 whole entry, looked up, the tested form may be a part): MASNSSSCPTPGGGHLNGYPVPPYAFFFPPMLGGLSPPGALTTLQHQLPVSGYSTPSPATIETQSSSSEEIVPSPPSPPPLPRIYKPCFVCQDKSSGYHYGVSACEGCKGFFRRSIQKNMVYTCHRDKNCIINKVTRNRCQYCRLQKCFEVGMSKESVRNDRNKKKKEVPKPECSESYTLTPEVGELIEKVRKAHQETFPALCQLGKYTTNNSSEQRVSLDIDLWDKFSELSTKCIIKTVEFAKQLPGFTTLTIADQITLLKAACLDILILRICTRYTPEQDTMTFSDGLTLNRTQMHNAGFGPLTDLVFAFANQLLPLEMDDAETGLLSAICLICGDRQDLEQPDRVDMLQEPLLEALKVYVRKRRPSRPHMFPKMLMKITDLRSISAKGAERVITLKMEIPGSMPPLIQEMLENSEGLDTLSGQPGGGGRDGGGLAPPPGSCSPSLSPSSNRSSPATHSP
Chain of human Peroxisome Proliferator-activated Receptor alpha (PPARa), PPARA (gene 5465) (Q07869 whole entry, looked up): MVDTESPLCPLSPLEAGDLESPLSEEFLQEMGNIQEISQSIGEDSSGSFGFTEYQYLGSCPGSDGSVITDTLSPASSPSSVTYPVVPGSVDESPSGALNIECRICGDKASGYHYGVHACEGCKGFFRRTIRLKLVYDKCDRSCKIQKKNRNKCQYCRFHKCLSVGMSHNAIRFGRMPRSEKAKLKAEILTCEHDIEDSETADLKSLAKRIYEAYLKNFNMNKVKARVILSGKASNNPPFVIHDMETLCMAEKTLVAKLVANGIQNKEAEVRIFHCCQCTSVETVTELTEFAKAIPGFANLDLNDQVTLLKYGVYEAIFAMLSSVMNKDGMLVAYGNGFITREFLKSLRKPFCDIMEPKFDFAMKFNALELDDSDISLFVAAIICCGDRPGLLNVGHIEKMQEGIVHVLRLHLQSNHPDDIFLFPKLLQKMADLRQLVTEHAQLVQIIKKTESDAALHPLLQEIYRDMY

With `Oc1ccc2ccccc2c1`, the result in assay [1], in assay [2], in assay [4], in assay [5], in assay [6] and in assay [7] was inactive. The call in assay [8], in assay [9], in [10], in assay [11], in assay [12] and in [13] was inactive. The outcome in assay [14] and in assay [15] was inactive. In assay [3], the AC50 was 10.7 µM (active).

As to `CCCCCCCCCCCCO`, the compound was called inactive in assay [1], in assay [16], in assay [17], in assay [18], in [5] and in [6]. The call in [19], in [8], in assay [20] and in assay [15] was inactive. Further, the AC50 in assay [2] is 36.2 µM (active); in assay [3], 30.2 µM (active); in assay [9], 31 µM (active); in assay [10], 19.8 µM (active); in assay [11] it was 31 µM (active); in [12], 31.9 µM (active). In addition, the AC50 was 31.3 µM (active) in assay [13] and 36 µM (active) in [14].

With `Cc1ccc(C(C)C)cc1`, the call in assay [1], in assay [16], in assay [2], in assay [17], in assay [3] and in [5] was inactive. Also, the result in assay [19], in [8], in [20], in [9], in assay [10] and in [11] was inactive. Besides, the result in assay [12], in assay [13], in [14] and in assay [15] was inactive.

With `CC(O)CC(C)(C)O` (stereo not drawn), the outcome in [1], in assay [2], in assay [17], in [18], in assay [3] and in assay [4] was inactive. In addition, the outcome in [5], in [6], in assay [19], in assay [8], in assay [20] and in [9] was inactive. Besides, the outcome in assay [10], in assay [11], in assay [12], in assay [13], in [14] and in [15] was inactive.

With `CC1=CC(=O)/C(=C(/C)O)C(=O)O1`, the compound was classed as inactive in assay [1], in assay [16], in assay [2], in [17], in assay [3] and in assay [6]. Besides, the compound was called inactive in assay [8], in [20], in [9], in [10], in assay [11] and in [12]. In addition, the result in assay [13], in assay [14] and in assay [15] was inactive.

In the case of `O=c1c(-c2ccc(O)cc2)coc2cc(O)cc(O)c12`, the AC50 is 24.2 µM (active) and 100 µM (active) and 25.6 µM (active) in assay [1]; 8.1 µM (active) in assay [3]; 32.7 µM (active) [middle of 4 runs] in assay [4]; 24.2 µM (active) in assay [5]; 27.4 µM (active) in assay [6]; 26.5 µM (active) in [19]. The half-maximal activity concentration (AC50) in [8] was 25.2 µM (active) and 27.2 µM (active); in assay [11], 25.3 µM (active); in assay [12] it was 8.42 µM (active); in assay [13] it was 21.1 µM (active). The call in assay [16], in assay [2], in assay [18], in [5], in assay [6] and in assay [19] was inactive. For the same compound, the outcome in assay [7], in assay [8], in [20], in assay [9] and in [15] was inactive.
